The results in this text go back to PubChem BioAssay (NCATS).

Inconclusive results are not listed. Calls of active or inactive are those of the source. Calls come from the whole dose curve; as a rule, active = well fitted activation curve with a large enough effect; inconclusive = small, poorly fitted or top-dose-only effect; inactive = no such curve, though single readings can be large or run the other way.
Potency is the fitted concentration of half-maximal effect.

Chain of Cellular tumor antigen p53 (Homo sapiens) (P04637 whole entry, looked up): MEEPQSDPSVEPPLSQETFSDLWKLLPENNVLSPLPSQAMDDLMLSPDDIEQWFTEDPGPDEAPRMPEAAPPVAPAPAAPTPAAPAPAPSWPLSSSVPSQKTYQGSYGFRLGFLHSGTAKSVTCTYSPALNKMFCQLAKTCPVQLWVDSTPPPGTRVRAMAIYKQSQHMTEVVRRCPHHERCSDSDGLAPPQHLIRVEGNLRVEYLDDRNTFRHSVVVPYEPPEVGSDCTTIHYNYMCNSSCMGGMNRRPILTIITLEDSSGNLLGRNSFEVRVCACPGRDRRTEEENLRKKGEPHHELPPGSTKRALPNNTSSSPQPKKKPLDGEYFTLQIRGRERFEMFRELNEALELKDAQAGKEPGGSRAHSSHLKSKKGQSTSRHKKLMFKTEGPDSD

This assay concerns the target Cellular tumor antigen p53 (Homo sapiens) (UniProt P04637). As to the kind of experiment: Primary qHTS for small molecule compounds that upregulate eGFP-tagged delta133p53alpha (in N-terminal) cells. (AID 2060322).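 For activation: series mostly up to about 56 µM; 0% = DMSO vehicle and 100% = reference activator.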 Note: nearly all actives have a fitted effect of over 75% in size. Particulars: NCI-H358 eGFP-delta133p53alpha fluorescence, 24 h; activation: stronger effect = higher value. Summed up: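 NCI-H358 cells pre-induced 24 h with 10 ng/ml doxycycline to express N-terminal eGFP-delta133p53alpha, then dosed 24 h at 37C without doxycycline; fixed, Hoechst-stained, GFP intensity by laser scanning cytometry, normalized to DMSO (0%) and 57.5 uM 5-azacytidine (100%).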
In general terms: qHTS replaces the single test concentration by a dilution series.
As to `Cc1ccc(-c2nc3ccc(C)cn3c2CC(=O)N(C)C)cc1`, the activation was -32.2% (inactive).

Regarding `C[C@@H]1[C@@H](CC(C[C@H]2O[C@@H]3O[C@]4(C)CC[C@@H]5[C@H](C)CC[C@@H]([C@H]2C)[C@@]35OO4)C[S+](=O)([O-])c2ccc(COC(=O)N(C)C)cc2)O[C@@H]2O[C@]3(C)CC[C@H]4[C@H](C)CC[C@@H]1[C@@]24OO3` (some centres undefined), the activation was 8.23% (inactive).

Consider `C[C@]12CC[C@H]3[C@@H](CCC4=CC(=O)CC[C@@H]43)[C@@H]1CC[C@@H]2OC(=O)CCc1ccccc1`, for which the activation is 2.51% (inactive).

Consider `CCCC1CCCCN1` (centres undefined), for which the activation is -16.4% (inactive).

For the compound `O=C(Nc1ccc(Br)cc1)c1cc(Br)cc(Br)c1O`, the activation is 29.9% (inactive).

As for `C[C@]12CC[C@H]3[C@@H](CCC4=CC(=O)CC[C@@H]43)[C@@H]1CC[C@@H]2O`, the activation is -0.837% (inactive).

For the compound `c1cc2c(cc1[C@H]1OC[C@H]3[C@H]1CO[C@H]3c1ccc3c(c1)OCO3)OCO2`, the activation was 13.9% (inactive).

Regarding `COc1cc(CCN)cc(OC)c1OC`, the activation is -6.21% (inactive).

On to `O=[N+]([O-])c1ncc[nH]1`, for which the activation is 15.2% (inactive).

As to `CC(CC(C#N)(c1ccccc1)c1ccccc1)N(C)C` (centres undefined), the activation was 24.3% (inactive).

`CC(C(=O)c1ccccc1)N(C)C` (centres undefined): the activation is 22.6% (inactive).

For the compound `O=C(O)c1ccnc2cc(C(OCCN3CCC(F)(F)CC3)c3ccccc3Cl)[nH]c12` (centres undefined), the activation is -26.8% (inactive).

For `C[N+]1(C)[C@@H]2CC[C@H]1CC(OC(=O)C(CO)c1ccccc1)C2` (some centres undefined), the activation was 25.4% (inactive).

With `C=C1C[C@H]2[C@H]3CCC(=O)[C@@]3(C)CC[C@@H]2[C@@]2(C)C=CC(=O)C=C12`, the activation was 3.97% (inactive).

In the case of `COP(=S)(OC)Oc1ccc(SC)c(C)c1`, the activation was -15.9% (inactive).

With `Nc1ccccc1C(=O)OCC(O)CO` (centres undefined), the activation was -5.02% (inactive).

Turning to `CC(C)(C)NCC(O)c1cc(Cl)c(N)c(Cl)c1` (centres undefined), the activation is -6.21% (inactive).

Take `CCC(=O)O[C@H]1CC[C@H]2[C@@H]3CCC4=CC(=O)CC[C@]4(C)[C@H]3CC[C@]12C`: the activation is -0.565% (inactive).

`NP(N)(=O)NC(=O)c1ccc(F)cc1`: the activation is -15.1% (inactive).

With `COc1ccc(C(c2ccc(OC)cc2)C(Cl)(Cl)Cl)cc1`, the activation is -10.7% (inactive).

Regarding `CC(=O)C1CCOC1=O` (centres undefined), the activation is -9.21% (inactive).

With `O=c1n(Cl)c(=O)n(Cl)c(=O)n1Cl`, the activation is 6.21% (inactive).

Regarding `O=c1c(C2CC(c3ccc(-c4ccc(Br)cc4)cc3)Cc3ccccc32)c(O)sc2ccccc12` (centres undefined), the activation was -13% (inactive).

Regarding `Nc1ccc(Cl)cc1`, the activation is -6.21% (inactive).

`O=C(N/N=C/c1ccc([N+](=O)[O-])o1)c1cc([N+](=O)[O-])cc([N+](=O)[O-])c1O`: the activation is -6.21% (inactive).

As to `C=C1CC[C@@]2(O)[C@H]3Cc4ccc(O)c5c4[C@@]2(CCN3CC2CC2)[C@H]1O5`, the activation is 6.21% (inactive).

As to `CCCCC(CC)COC(=O)c1ccccc1C(=O)OCC(CC)CCCC` (centres undefined), the activation was 0% (inactive).

For the compound `Nc1ccc(Cl)cc1N`, the Potency is 22.4 µM (active).

For `O=C(O)COc1ccccc1`, the activation is -28.8% (inactive).

`C[N+](C)(C)CCOC(=O)C(O)(c1ccccc1)c1ccccc1`: the activation is 16.4% (inactive).

For the compound `C[C@]12CC[C@@H]3c4ccc(OC(=O)N(CCCl)CCCl)cc4CC[C@H]3[C@@H]1CC[C@@H]2O`, the activation was 11.9% (inactive).

Take `CC1=C(C(=O)O)N2C(=O)[C@@H](N)[C@H]2SC1`: the activation was -3.35% (inactive).

Take `COc1ccc2c(c1)[C@]13CCCCC1C(C2)N(C)CC3` (some centres undefined): the activation was 8.01% (inactive).

With `CC#C[C@]1(O)CC[C@H]2[C@@H]3C[C@H](C)C4=CC(=O)CC[C@]4(C)[C@H]3CC[C@@]21C`, the activation is -4.18% (inactive).

In the case of `COc1cc(OC)c(OC)cc1C=O`, the activation was 5.76% (inactive).

As for `COc1ccc2c(c1)CN(C)CC2c1ccc(Cl)c(Cl)c1` (centres undefined), the activation is 10.8% (inactive).

For `O=[N+]([O-])c1cc([N+](=O)[O-])c2ccccc2c1`, the activation is -5.02% (inactive).

For `Cc1ccc(N=CN(C)C=Nc2ccc(C)cc2C)c(C)c1`, the activation was 13% (inactive).

With `ClCCCN1CCN(c2cccc(Cl)c2)CC1`, the activation is -2.82% (inactive).
